This note sets out measurements from PubChem BioAssay AID1508600 (Functional Genomics Laboratory (NCATS/FGL), 2020).

The whole screen tested about 53,000 sequences, of which about 3,700 (7%) were called active. This is one part of a sample in which actives are shown more often than they occur. Unmarked numbers belong to inactive results.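 Rule for the calls: active = gene knockdowns whose robust z-score for IL-1 alpha signal is at least 2 or at most -2, so actives lie on both sides; inactive = the rest.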

A short description of this assay: Components of the Cytosolic LPS Sensing Pathway: Gene Identification via Genome-wide siRNA Screen.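 Note: robust z of the log signal after scaling to non-targeting control siRNA wells of the plate.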 The settings on record: RAW264.7 macrophages, IL-1a HTRF, actives lie on both sides, screened at 100 nM (by protocol), cells primed 5 h with Pam3CSK4 first. The procedure, abridged: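 IL-1a HTRF of supernatants after 24 hour LipidA transfection of Pam3CSK4-primed (5 hours) RAW264.7 cells, 48h post-siRNA transfection (100 nM). Scores: percent of plate negative-control median, then log-based robust z-score.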
For orientation: Time-resolved FRET reads energy transfer from a long-lived donor to a nearby acceptor.
GCAACAUGUAGGCAACAUCTT against Tmx2: the z-score was -0.179.
To CCUAGAGGAUUCAGAUCAATT against Pnmal1 belongs 2.24 (active); to GCAGUAACCUUCUAACAAATT against Foxn2, -0.367.
To CGGAUUGUAAAGAACUGCATT against Sfrp1 belongs -0.0934.
To GGUAUAUGUCACCAUACUCTT against Phxr2 belongs -1.99.
Regarding GCCCUACCAAAAGGAUGAUTT against Cfap300, the z-score was -2.02 (active).
As for GGGUGACCUAAUCCAGUGUTT against Neurog3, the z-score is 2.5 (active).
In the case of CCACCCUGUGAAAAAGUCATT against Ccr3, the z-score is -1.08.
The same measure for GGAGGAUUCAUGCUUUGUUTT against Morc2b: 0.238; for GCUUUUCCGUGAUCAUACATT against Tex14: 0.0691.
To CCUUCAACCUUCGAGAUACTT against Kcnh2 belongs -0.417; to GGGCCCGAUGAAGCAAAAATT against Hnrnpr, -1.49.
The same measure for GGAAGAAGGUACAUUUCAGTT against Ankrd42: 0.362; for GGAAGAAGCACAAUUUGAATT against Selenof: -0.946.
With GAAUAUGUGGCUCUGGGUCTT against G6pc3, the z-score was -0.414.
For the sequence CCGUGGAACUUAAAUAGUUTT against Pard6g, the z-score was 2.66 (active).
To GAGACAAUUGUAACAUUCUTT against Olfr176 belongs 1.2; to GGAGGAAAAGUAGGUUUGCTT against Peli1, -0.531.
The same measure for CCAAAACGUGCAACACAAUTT against Cops6: 0.37.
Turning to CCUCCUUUUUUCUCUGUCUTT against Ugt1a9, the z-score was -2.79 (active).
To GGUGCAAGUUUUGGUGGGATT against Etfbkmt belongs 0.35; to GGUUUGCCUGUGCUGAUAUTT against Olfr549, -0.617.
The same measure for GGUUGGUCAGAUGAAGGGUTT against Adgrf3: -0.638; for GGGAAGAAAGGAUGGGAAATT against Fev: 0.355; for GCUAGACCAGAAGAAAGUATT against Gid8: -1.65.
The same measure for GGAGAAACCAGCUAAAGGATT against Car9: -0.235; for GCACUUACUCAUUAAUCACTT against Rnf20: -2.56 (active).
For the sequence CCGAUUGAUAAAGUCACAUTT against Zfat, the z-score was 0.241.
The same measure for GGCCCUGAACUGGUUUUGUTT against Osbpl10: -0.119; for CGACUGGAAUCUAAUAACUTT against Fgf2: 0.987; for UCACAGUCAUCAUUGUUUCTT against Olfr825: -2.83 (active).
Turning to CCUACUUCCGAGGUUUCUUTT against Ifnz, the z-score is -0.493.
For GGAGAGAAUGGACCAUCUCTT against Rnase10, the z-score is -1.16.
To GGAGAAGAUUCCAGAAGCCTT against Tcf15 belongs -1.42; to GGAAUUCAGUGAAUGUCAUTT against Gapvd1, -2.28 (active).
With GGAUCUAAGGAAGUUUCUGTT against Gfpt2, the z-score was 0.594.
For GCACGGCGAAAAAAUCUUCTT against Katnal2, the z-score is -0.167.
The same measure for GGAUCCCAAGUUCAAAGCCTT against Rfxap: 2.07 (active); for GGGCUCCUUCCUUGAAAAGTT against Dclre1c: 0.365; for CCAUAUGGUAACCAAACCGTT against Ldb1: -0.896.
To GCAAUAGGCAAUCUGGGAUTT against Olfr52 belongs 0.504; to CCUAGUUGAAAAUUGGGAATT against Fuca2, 0.354.
The same measure for “GGAAAACCAUGAAGCCAUGTT against Dnase1l3”: 0.69.
In the case of GGCAAAAUCUAUUGUCUUCTT against Ran, the z-score is -2.2 (active).
The same measure for GGAAUCAAAGAUGGAGAGGTT against Galnt3: -0.409.
The same measure for GCUAAGCGAAGAGUUUAACTT against Dlgap3: 0.691; for GCAUUAGAACAAAGGAUGCTT against Rps19: 0.278; for CCUCUACAUCAGAGUAUGATT against Defb21: 2.22 (active).
The same measure for GGAUUUCGAGAUAACUAUGTT against Tbr1: -0.0186.
As for GGUGCUGUUUAAAACACAGTT against Aurka, the z-score is 1.25.
As for GCCGUUUGGUUUCGAACUUTT against Mboat2, the z-score is 1.17.
The same measure for GGACCACUUGUAGUAUUUGTT against Map7d1: 0.593.
To GCCGGAUGGCACAUUCGUATT against Cda belongs -0.281; to CCCAUUACGCAAAUUGUUCTT against Rin3, -2.31 (active).
For GGCAUUGAAUUAAAGAUACTT against Myct1, the z-score was -1.06.
Regarding GGGCUGCUCACAAUUUAUATT against Tmem135, the z-score was 1.17.
To GGUCAUAGAUGAGCUUAGUTT against Appl1 belongs -0.763; to CGGUUGUCUUCCUCUUAGUTT against Fzd5, -0.52; to GCGACAAGAGGCUUUAGCATT against Selenos, 0.692.
The same measure for GCGGAUUGUCUUCCUAGACTT against Smg9: -1.14.
CCUCAUUCAGAGUAUAUAGTT against Vwa3a: the z-score is -0.469.
To CCAGUCUUGCCCUUUAGUGTT against Foxi2 belongs -1.88; to GCGAACUCCUCUUUAGGCATT against Chrng, -0.594; to GGGAAAAACACUUCUCACUTT against Slc35e2, -0.238.
The same measure for GGGUUUAGCUCACUGAGUATT against Tm4sf5: -1.53.
With CCUGAACUAUAGAUGGAUUTT against Manba, the z-score was 3.37 (active).
Turning to GCUAUUCUGAUGCGUGGAGTT against Coq2, the z-score is -1.24.
The same measure for CCAUCUAUCAACUUCUACATT against Sat1: -0.34; for CGAGAUUGUGCUGAUAGAGTT against Nptx2: 0.533; for GGCAGCAAAGUCAAGAUGUTT against Msgn1: -1.82.
Regarding GGAGCUUUGAAGAGACUGGTT against Olfr117, the z-score was -2.32 (active).
To GGAAGGUGUUCGUAGAGAATT against Mad2l1 belongs 0.0941; to GGAGUGAAGAUCUGAUUGCTT against Aaas, -1.63.
The same measure for GGAGUUUGGUAAAAUUGACTT against Dhrs7: -1.7; for CCUCUCUUUAACAGGUCACTT against 1700034H15Rik: 1.35; for GCUAUUGGAGAUAUAAUGGTT against Ace: 1.58.
To GGAGUACAGCAUCUCAGCATT against Cacng1 belongs -2.17 (active).
As for GGAUCUCUCUUUCCUCCUCTT against Gli1, the z-score was 0.0792.
Take GGAAGGACUUAAAUGAUGCTT against Rnf187: the z-score is -1.18.
The same measure for GCGUGAGAUACCAUAUUAUTT against Bank1: -1.47; for GCUCUAACGUAUGAUGCCATT against Nde1: 0.206.
To GCUCGAGGACUAUAUGAAUTT against Xrcc1 belongs 2.03 (active); to GGUCAUCGAUAAGAAAAGATT against Hunk, -1.09; to GGGACCCUACAAAAUCAUUTT against Ganab, 0.467.
To GGGUGGAAAAUUUCAGUUUTT against Ube2f belongs -0.957.
Consider GGCCUAGGGAAAGCUAUGGTT against Nat8f3, for which the z-score was -2.57 (active).
To UAAUGGCUGCUGUCUCCUGTT against Olfr441 belongs 0.405; to GGCCUUCUAUUUUGUCAAUTT against Limd1, 0.403.
As to GCUCAUGUAUGUGAAUUUGTT against Ptx3, the z-score is -1.25.
To GGCUCUGAAUUAACUCCAGTT against Srpk3 belongs -0.654; to GGCUGCUAAUUGGAUUUUUTT against Ccnj, -0.936; to GGAUGAAAGUCCUGGACAGTT against Gli3, 5.97 (active).
The same measure for GGACAAUGAUUUUCUGAUUTT against Sv2b: 0.962; for GGAAUUGAGGUGAUGGAUATT against Sfxn4: -0.144; for CGGCGAUGGAAAAAAAUUUTT against Tmem178: 1.04.
To GGAGAGAUGCCUUUUAAGUTT against Zfp954 belongs -0.252.
For GGAGAUUUACUCACAGUUCTT against Kcnip4, the z-score is 1.26.
To CCAUGACUACAACACAUACTT against Ndufv3 belongs -3.07 (active).
To GGAGCUGUGCGGUCUGUUATT against Mul1 belongs -0.626; to GGCCCAUCACUUACUAAAGTT against Exoc3l, 0.224; to GGUGACUUGUAAAGAUUUUTT against Dstn, 0.234.
The same measure for CCCAGGUUCCGGAGAACAATT against Abcc5: 2.14 (active).
For GGAAGGAAUUGGUUACCUATT against Cep72, the z-score was -0.2.
The same measure for GGCGUAAAAUUCAAACUCATT against Cr2: 1.02; for CCGUGUCUUAGGUGAUCACTT against H2-DMb1: 0.391.
To CCAAGGAGCAUUCUUUGGUTT against 1700024B05Rik belongs -0.0487; to GGCGAGUUCCAGAUUCUUCTT against Car3, 1.69.
The same measure for GGCCAUCGCACUUAAACUUTT against 1700123K08Rik: -0.578.
